D1 PAM = potentiators of human D1 dopamine receptor. P21728. HEK293 TREx D1 cells, calcium flux, dopamine EC20 potentiation. potentiation, % at 10 µM. 0.036% of 360,000 active; in the data active means potentiation above about 30%; further: 0% is about no effect
Target sequence (P21728 whole entry, looked up): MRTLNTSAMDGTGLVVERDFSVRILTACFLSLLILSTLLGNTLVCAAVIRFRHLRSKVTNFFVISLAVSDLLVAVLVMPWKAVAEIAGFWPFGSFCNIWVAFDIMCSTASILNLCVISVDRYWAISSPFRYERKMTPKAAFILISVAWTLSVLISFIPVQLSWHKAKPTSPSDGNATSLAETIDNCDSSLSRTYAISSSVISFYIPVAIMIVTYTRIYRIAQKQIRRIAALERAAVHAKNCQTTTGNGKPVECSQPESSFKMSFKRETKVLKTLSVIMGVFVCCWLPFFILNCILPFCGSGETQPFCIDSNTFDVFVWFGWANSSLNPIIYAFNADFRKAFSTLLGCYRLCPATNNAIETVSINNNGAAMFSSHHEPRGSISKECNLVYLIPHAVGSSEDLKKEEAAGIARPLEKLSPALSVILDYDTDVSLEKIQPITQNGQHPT
TRPV1 potentiator = potentiators of human vanilloid receptor 1 (TRPV1). Q8NER1. TRPV1-expressing cells, Fluo-8 calcium influx, capsaicin EC20 potentiation. potentiation, % at 8.33 µM. 0.02% of 320,000 active. AID 540277; in the data active means potentiation above about 80%; inconclusive means between about 30% and that limit; further: 0% is about no effect
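Fluo-8 calcium influx in TRPV1-expressing cells, kinetic read (ex 480/em 520 nm). Compound added and read 3 min for agonist activity, followed by capsaicin at EC20 final and 2 min further read for enhancement.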
TRPV1 ag = activates the human vanilloid receptor TRPV1; Q8NER1; TRPV1-expressing cells, Fluo-8 calcium influx, agonist mode; activation, % at 8.33 µM; 0.19% of 320,000 active; in the data active means activation above about 80%; inconclusive means between about 30% and that limit; further: 0% is about no effect
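Cells expressing TRPV1 were dye-loaded with Fluo-8 and read kinetically: 10 s baseline, 3 min after compound (agonist portion), then 2 min after EC20 capsaicin (allosteric enhancer portion). Calcium-bound dye fluorescence at 480/520 nm.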
D1 agonist = agonists of human D1 dopamine receptor; HEK293 T-REx D1 cells, calcium flux, agonist mode; activation, % at 2 µM; 1% of 360,000 active; in the data active means activation above about 30%; further: 0% is about no effect
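Agonism was scored from calcium flux recorded over 180 s (1 read/s) after pintool compound addition, following a 10-cycle baseline. Cells were inducible force-coupled HEK293 TREx D1, plated overnight at 30 C and loaded with no-wash calcium dye.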
D1 antag = human D1 dopamine receptor antagonism. HEK293 TREx D1 cells, calcium flux, dopamine EC80; stronger effect = lower value. P21728. 3.2% of 360,000 active. AID 504652. activity change, negative = inhibition, % at 10 µM; in the data active means activity change below about -30%; further: on the % scale 0 is the no-effect control and ±100 the full control effect
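Inducible Hek293 Trex D1 cells (tetracycline, overnight, 30 C). Calcium dye 30–90 min RT. Antagonist mode: EC80 dopamine added after 180 s compound read.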
Starred values were filed as active, the others as inactive; ? = inconclusive; / = no result shown. In the library only some 4.2% were active in any assay of this set; here they are far more common.

SMILES	D1 PAM	TRPV1 potentiator	TRPV1 ag	D1 agonist	D1 antag
CC1(c2ccc(OC(F)F)cc2)NC(=O)N(CC(=O)Nc2ccccc2)C1=O (stereo not given)	2	-14	26	59*	-59*
CCOc1ccc(S(=O)(=O)Nc2nc3ccccc3nc2-n2ccc(=NC(=O)c3ccccc3C)cc2)cc1	-9	-5	6	62*	-19
CCOc1nc(NC(=O)NS(=O)(=O)c2ccccc2F)nc(-c2ccccc2)n1	1	?	0	1	-31*
Cn1nnnc1SCCCNCc1ccc(-c2cccc(Cl)c2)o1	4	/	/	100*	-57*
Cc1ccsc1/C=C/C1=Cc2c(sc(NC(=O)CSc3n[nH]c(N)n3)c2C#N)C(C)(C)C1	98*	20	12	33*	149
Fc1ccccc1NC(=S)N(CCN1CCCCCC1)Cc1cccs1	-11	-9	-12	5	-32*
COc1ccc(-c2onc(C)c2C)cc1S(=O)(=O)N1CCN(c2ccc(Cl)cc2)CC1	3	/	/	0	5
O=C1CN(C(=O)c2ccc(S(=O)(=O)N3CCCCC3)cc2)C(c2ccc(F)cc2)c2cc(F)ccc2N1 (stereo not given)	0	/	/	5	11
COc1ccccc1N1CCN(C(=O)C2CCN(S(=O)(=O)c3cccs3)CC2)CC1	5	/	/	3	-9
O=C(CCNS(=O)(=O)c1ccc(Br)cc1)NC1CCC(O)CC1 (stereo not given)	-4	-3	2	2	-31*
CCOc1ccc(/C=C/C(=O)c2c(O)c3ccccc3oc2=O)cc1	2	7	-2	1	2
CCOc1cc(C)c(S(=O)(=O)NC2CCCCC2)cc1C	-5	-13	23	18	-33*
O=C(CSc1nc2c([nH]c3ccccc32)c(=O)n1-c1ccc(F)cc1)NC1CCCCC1	-6	/	/	0	-20
CC1CCCCN1C(=O)CSc1c2c(nc3cc(Cl)ccc13)CCCC2 (stereo not given)	-1	/	/	3	-18
Cc1ccc(CN(Cc2ccco2)C(=S)NCC(=O)NC2CC2)cc1	-2	-13	18	2	-31*
Cn1c(-c2ccc([N+](=O)[O-])cc2)nc2ccccc21	-12	2	-4	1	-18
Cc1ccccc1N(C(=O)Cn1nnc(-c2ccc(F)cc2)n1)C(C(=O)NC(C)(C)C)c1ccncc1 (stereo not given)	-4	-21	23	14	-35*
COc1cccc(CN2CC(C(=O)NCCSc3nnnn3C)CCC2=O)c1 (stereo not given)	-4	9	-6	2	-37*
Cc1cccc(C(=O)OCc2cc(=O)n3nc(C4CCCCC4)sc3n2)c1	-3	/	/	0	19
CC(=O)Nc1ccc(NC(=O)C2CCN(c3c(NC(C)=O)c(C)nn3-c3ccccc3)CC2)cc1	-1	/	/	3	-36*
CNC(=S)N1CCN(C(c2ccccc2)c2ccccc2)CC1	-6	-15	?	0	-2
COc1ccc(CCn2c(=O)c3cccnc3n(Cc3ccc([N+](=O)[O-])cc3)c2=O)cc1OC	-12	-11	3	4	-46*
CCOC(=O)Cn1nc(C)n(-c2ccc(Br)cc2)c1=O	14	8	-1	2	-48*
CCCOc1ccc(NC(=O)CC2C(=O)N(c3cccc(C)c3)C(=O)N2CCc2ccncc2)cc1 (stereo not given)	-3	/	/	0	0
O/N=C/c1cn(-c2ccccc2)nc1-c1cccnc1	-1	-8	18	2	-10
SMILES	D1 PAM	TRPV1 potentiator	TRPV1 ag	D1 agonist	D1 antag
CC(=O)c1ccc(NC(=O)CN2C(=O)CCc3ccccc32)cc1	2	/	/	1	2
O=C(O)COc1ccccc1/C=N/NC(=O)CSc1nnc(SCc2cccc3ccccc23)s1	-1	-16	-5	35*	-2
Cc1cccc(C)c1OCc1nnc(SCC(=O)Nc2ccc(N3CCOCC3)cc2)o1	/	-11	3	41*	9
O=C(O)c1ccccc1-c1ccc(/C=c2\sc3nc4cc(Br)cnc4n3c2=O)o1	-4	10	3	10	14
CN(C)CC/C=C1/c2ccccc2Sc2ccc(Cl)cc21	-9	-5	0	16	-96*
CC(C)c1ccc(OCC(=O)Nc2cc(-c3ccccc3)no2)cc1	0	/	/	16	11
C/C=C/c1ccc(OCCCCN2CCN(CC)CC2)c(OC)c1	-3	4	3	0	-33*
COC(=O)c1sc(NC(=O)c2c(C)noc2C)nc1C	-8	9	-2	4	-33*
